Measured values taken from PubChem BioAssay AID588342 (National Center for Advancing Translational Sciences (NCATS), 2011).
Screen size: about 360,000 compounds; about 25,000 (6.9%) were called active. Not shown: some 9% with an inconclusive outcome. The call rests on the fitted dose curve; in most records, active means well fitted inhibition curve with a large enough effect; inconclusive means small, poorly fitted or top-dose-only effect; inactive means flat fitted curve, though single readings scatter. Shown is part of a subset that was picked to be rich in actives.

target: Luciferin 4-monooxygenase (Photinus pyralis) (UniProt P08659); assay: qHTS profiling assay for firefly luciferase inhibitor/activator using purifed enzyme and Km concentrations of substrates (counterscreen for miR-21 project); settings: purified FLuc, luminescence inhibition; series mostly up to 57.5 µM; activity change, negative = inhibition: at the top concentration; further: nearly all actives have a fitted effect of over 55% in size;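 on activity change, negative = inhibition: plate controls were vehicle for no effect and reference inhibitor for full effect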
Sequence (P08659 whole entry, looked up): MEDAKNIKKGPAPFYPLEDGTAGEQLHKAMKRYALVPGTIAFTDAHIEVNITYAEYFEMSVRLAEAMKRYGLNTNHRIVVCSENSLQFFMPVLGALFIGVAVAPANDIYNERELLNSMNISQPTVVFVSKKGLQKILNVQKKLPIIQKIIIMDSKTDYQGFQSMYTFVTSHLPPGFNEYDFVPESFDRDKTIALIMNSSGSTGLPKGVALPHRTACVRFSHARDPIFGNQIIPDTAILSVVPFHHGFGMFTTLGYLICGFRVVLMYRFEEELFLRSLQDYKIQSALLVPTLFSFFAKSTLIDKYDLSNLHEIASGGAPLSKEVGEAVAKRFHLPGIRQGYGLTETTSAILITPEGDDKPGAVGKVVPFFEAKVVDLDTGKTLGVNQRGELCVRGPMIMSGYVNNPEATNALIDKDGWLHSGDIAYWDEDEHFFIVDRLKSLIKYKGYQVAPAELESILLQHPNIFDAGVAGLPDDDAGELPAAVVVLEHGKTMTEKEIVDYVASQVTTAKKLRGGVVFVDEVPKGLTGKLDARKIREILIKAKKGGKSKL
Text: MLPCN Grant: 1 R21 NS059478-01 (miR-21 grant) Assay Provider: NCGC NCGC Assay Overview: Firefly (Photinus pyralis) luciferase is one of the most commonly used transcriptional reporters for a number of reasons. It is considered one of the more dynamically responsive reporters -that is, responsive to changes in reporter transcription - as it requires no post-translational modifications and is enzymatically active directly after protein synthesis (Wood, 1998). Additionally, the half-life of the luciferase protein is short relative to other reporter-gene products (Wood, 1995). Whereas reporters with long half-lives potentially allow for increased signal due to accumulation of reporter-gene product, once accumulated in the cell, dynamic changes in reporter-gene expression may be difficult to detect(Fan and Wood, 2007; Almond et al., 2004). It has been shown that wild-type P. pyralis luciferase has a half-life of approximately […] hours in mammalian cells (Thompson et al., 1991). Firefly luciferase reporter-gene assays are also generally considered one of the most sensitive assay types (Wood, 1995; Wood, 1998). Although light produced in a bioluminescence reaction is of lower intensity than that produced during fluorescence emission, this is offset by little to no background light inherent to luminescent assays. Thus the luciferase reporter can be expressed at much lower levels than fluorescent proteins while still providing robust signal. # However, it was initially observed, in 1991, by Thompson et al., that compounds that resemble the substrates of firefly luciferase (FLuc) can act as competitive inhibitors of the enzyme, and that these compounds, upon interaction with luciferase in the cell, can actually stabilize the protein and increase its half-life. Accumulated intracellular FLuc protein can be measured as an increase in luminescence signal, upon addition of detection reagents (which contain high concentrations of FLuc substrates) commonly used in high-throughput screening. In cell-based reporter gene assays that use FLuc as the reporter gene to quantitate the potential influence of a given compound against the target biology, this apparent increase in luminescence can mistakenly be interpreted as identification of a compound that is active against the target of interest. This is the case for the miR-21 FLuc reporter gene assay used to identify inhibitors of the miR-21 pathway (PubChem AID 2289) - compounds of interest will inhibit miR-21 biogenesis/expression or activity, and are identified by causing an increase in luminescence, due to increased FLuc translation. However, FLuc inhibitory compounds that stabilize the FLuc protein will give an identical read-out, making it difficult to distinguish compounds that are active against the target from those active against FLuc. Previous profiling work to determine the prevalence of compounds that affect FLuc enzymatic activity (PubChem AID 411) identified that ~3% of the MLSMR library (then at ~72K) inhibited FLuc. […] Since the MLSMR had grown to ~350K compounds, and since it was expected that a significant percentage of compounds found active in the miR-21 FLuc assay would be FLuc inhibitors, the library was screened for activity against FLuc using a biochemical assay of purified FLuc and KM concentrations of FLuc substrates (D-luciferin and ATP).
NCGC Assay Protocol Summary: Reagents: 50mM Tris acetate, pH 7.5; 10mM Mg acetate; 10uM D-luciferin (Sigma #L9504); 10uM ATP; 0.01% Tween-20; 0.05% BSA; 10nM P. pyralis luciferase (Sigma #L9506) Control compounds used were two known firefly luciferase inhibitors (compounds (2) and (5) in Auld et al., 2010), and DMSO. […]

Compound	Potency	activity change, negative = inhibition
Cc1cccc(N2CCN(C(=O)Cn3ncc4c5ccccc5n(C)c4c3=O)CC2C)c1 (stereo not drawn)	–	-17.6% (inactive)
CN1C(=O)/C(=C\c2cc(Br)cs2)c2ccccc21	4260 nM (active)	–
O=C(NC1CC(=O)N(c2ccc(F)cc2)C1)c1cccs1 (stereo not drawn)	–	-0.832% (inactive)
CCOc1ccccc1CNC(=O)Nc1cn(CC(C)C)c(=O)c2ccccc12	–	-8.92% (inactive)
CCOC(=O)c1ccc(NC(=S)Nc2cc(C)cc(C)n2)cc1	–	-0.345% (inactive)
CCN(CC(=O)Nc1ccc(OC)cc1)C(=O)CSCc1ccc(C)cc1	–	-1.05% (inactive)
Cc1cc(Cl)ccc1OCCCC(=O)NCc1ccncc1	–	-4.06% (inactive)
Cc1ccc(C)n1-c1nnc(N2CCC(C(=O)NCc3ccccc3Cl)CC2)s1	–	4.23% (inactive)
CC(C)(C)c1ccc(S(=O)(=O)N2CCN(C(=O)c3cc(-c4ccc(Br)cc4)n[nH]3)CC2)cc1	–	0.458% (inactive)
Cc1ccc2cccc(NC(=O)c3cccc4ccccc34)c2n1	–	-2.45% (inactive)
O=C(Nc1nc2c(s1)CCCC2)c1ccccc1F	338 nM (active)	–
Cc1cccc(NC(=O)C2CC(=O)OC23CCCC3)c1 (stereo not drawn)	–	2.02% (inactive)
O=[N+]([O-])/C=C1\CCCCCN1	–	-0.667% (inactive)
Cc1ccc(S(=O)(=O)N(Cc2nc(-c3ccc(Cl)cc3)no2)C2CCCCC2)cc1	–	1.23% (inactive)
CSc1ncccc1C(=O)NC1CCCCCC1	–	-1.16% (inactive)
NC(=O)c1c(NC(=O)c2ccccc2)sc2c1CCCC2	675 nM (active)	–
Cc1cccc(OC(=O)c2sc3ncn(C)c(=O)c3c2C)c1	12000 nM (active)	–
CC(C)(C)n1nc2c(c1NC(=O)c1cc3ccccc3o1)CSC2	–	3.62% (inactive)
Cc1ccc(NC(=O)CC2S/C(=N/N=C3\CCCc4ccccc43)NC2=O)cc1 (stereo not drawn)	–	3.18% (inactive)
COc1ccc(CC(=O)Nc2ccc(C(=O)NC(C)(C)C)cc2)cc1	–	-8.31% (inactive)
Cc1cc(C)cc(OCC(=O)NNC(=O)CCN2C(=O)c3ccccc3C2=O)c1	–	1.62% (inactive)
O=C(Nc1sc2c(c1C(=O)O)CCC2)c1ccccc1F	26900 nM (active)	–
O=C(Nc1ccc(Br)cc1)c1cc2nc(-c3ccccc3)cc(-c3ccccc3)n2n1	–	4.76% (inactive)
CCCCCc1ccc(-c2cn(Cc3ccc4ccccc4c3)nn2)cc1	–	1.7% (inactive)
O=S(=O)(Nc1cccc(-n2cnnn2)c1)c1cnc(Cl)c(Cl)c1	–	-2.86% (inactive)
N#Cc1cccc(NC(=O)C2CCCN(C(=O)c3ccc(Cl)cc3)C2)c1 (stereo not drawn)	–	-1.14% (inactive)
Cc1nc2ccn(Cc3cccnc3)c(=O)c2cc1C(=O)N1CCN(c2ccccc2F)CC1	–	-2.88% (inactive)
COc1ccc(C(CC(=O)c2ccccc2)S(=O)(=O)c2ccccc2)cc1 (stereo not drawn)	478 nM (active)	–
